{
  "source": "PubChem BioAssay AID590",
  "about": "(National Center for Advancing Translational Sciences (NCATS), 2007)",
  "note": "The campaign covered roughly 59,000 compounds. About 6,500 (11%) were called active. Another 15% or so got no clear call; they are omitted. No stated cut-off is given here; in the data, active means max dye-equivalent concentration above about 10 nM; inconclusive means mostly about 1.1 nM to 9.6 nM; inactive means weaker than that. What follows is part of a selection rich in actives, with near analogues and random picks from the rest.",
  "data": [
    {"test": "qHTS Assay for Spectroscopic Profiling in A350 Spectral Region", "conditions": "Compound autofluorescence, 340/450 nm, Alexa 350 dye-equivalents; stronger effect = higher value", "text": "NIH Molecular Libraries Screening Centers Network [MLSCN]\nNIH Chemical Genomics Center [NCGC]\nOccasionally, the artifactual effect may originate from the compounds own spectral or other biophysical properties which generally tend to track its assay concentration. Pre-screening/profiling the library with respect to the compounds spectral properties should help one exclude false positives early on. While the most informative fluorescent profiling data set is obtained by performing a full excitation and emission scan of each well by using a monochromator-based plate reader, such an approach is practical only on a very limited scale as scanning each well requires long time. An alternative approach, applied here, is to perform plate reader scans using selected excitation and emission wavelength pairs to generate a multidimensional relational database that correlates compound concentration and the respective relative fluorescence intensity at a given wavelength set. A standard curve of Alexa 350 (A 350) present on each plate as six-point concentration series, was used to compute a normalized fluorescence response, termed dye-equivalent concentration, for each compound at each concentration.\nNCGC Assay Protocol Summary:\n100 mM Tris buffer, pH 8.0\nThe wells in columns 1 through 4 of a Kalypsys polypropylene 1536-well compound plate were filled with standard solutions of fluorophore corresponding to the spectral region of interest. Solutions of A 350 were placed in the following wells: I1, J1: 3 mM, I2, J2: 300 uM, I3, J3: 30 uM, I4, J4: zero (DMSO), K1, L1: 3 uM, K2, L2: […], K3, L3: 300 nM, K4, L4: zero (DMSO).\nSix uL of buffer were dispensed to 1536-well Greiner black plates. Compounds and dye standards (23 nL) were transferred via Kalypsys PinTool. The plates were incubated for 15 min at room temperature, and then read on ViewLux (Perkin-Elmer) High-throughput CCD imager using 340 nm and 450 nm excitation and emission filter set.\nKeywords: NIH Roadmap, MLSCN, MLI, MLSMR, qHTS, NCGC, A350, A-350, Fluorescent Profiling.", "values": [
      {"smiles": "C=C(C)Cn1c(SCC(=O)NCc2ccco2)nc2sc3c(c2c1=O)CCC3", "max dye-equivalent concentration": "inactive"},
      {"smiles": "CC(C)(C)c1csc(NC2=NS(=O)(=O)c3ccccc32)n1", "max dye-equivalent concentration": "inactive"},
      {"smiles": "Cc1ccc2c(C(=O)CN3CCCC3)c(C)[nH]c2c1", "max dye-equivalent concentration": "inactive"},
      {"smiles": "COC(=O)c1ccc(NC(=O)CSc2nnc(-c3ccncc3)n2C)cc1", "max dye-equivalent concentration": "inactive"},
      {"smiles": "c1ccc2sc(SCCSc3nc4ccccc4s3)nc2c1", "max dye-equivalent concentration": "inactive"},
      {"smiles": "CCn1c(Cc2ccccc2)nnc1SCC(=O)Nc1ccccc1", "max dye-equivalent concentration": "inactive"},
      {"smiles": "O=C(NCc1ccccn1)c1cc2ccccc2oc1=O", "max dye-equivalent concentration": "21 nM (active)"},
      {"smiles": "Cc1cc(C)c(C#N)c(SCS(=O)c2ccc(C(C)(C)C)cc2)n1", "note": "(configuration not stated)", "max dye-equivalent concentration": "inactive"},
      {"smiles": "CCN1C(=O)/C(=C\\N2CCN(c3ccccc3)CC2)SC1=S", "max dye-equivalent concentration": "inactive"},
      {"smiles": "O=C(OCC(=O)N1CCCC1)c1ccco1", "max dye-equivalent concentration": "inactive"},
      {"smiles": "O=C(CSc1nnc(-c2ccncc2)n1C1CCCCC1)Nc1ccccc1", "max dye-equivalent concentration": "inactive"},
      {"smiles": "CCOc1ccc(-c2nnc3ccc(SC)nn23)cc1", "max dye-equivalent concentration": "12 nM (active)"},
      {"smiles": "c1ccc(CSc2nnc(-c3ccco3)n2Cc2ccccc2)cc1", "max dye-equivalent concentration": "inactive"},
      {"smiles": "O=C(NCCSc1ccccc1)c1ccco1", "max dye-equivalent concentration": "inactive"},
      {"smiles": "COc1cccc(-c2cc(NCCc3c[nH]c4ccc(OC)cc34)ncn2)c1", "max dye-equivalent concentration": "inactive"},
      {"smiles": "COC(=O)c1ccc(NC(=O)C(C)N2C(=O)c3ccccc3C2=O)cc1", "note": "(configuration not stated)", "max dye-equivalent concentration": "inactive"},
      {"smiles": "O=C(Nc1cccc(F)c1)N1CCC2(CC1)CCN(S(=O)(=O)c1ccccc1)CC2", "max dye-equivalent concentration": "inactive"},
      {"smiles": "COc1ccc(OCc2ccc(-c3nc4ccccc4c(=O)n3N)o2)cc1", "max dye-equivalent concentration": "inactive"},
      {"smiles": "O=C(CSc1nc2ccccc2[nH]1)c1cccs1", "max dye-equivalent concentration": "inactive"},
      {"smiles": "O=S(=O)(c1ccccc1)N1CCC2(CC1)CN(Cc1nccs1)C2", "max dye-equivalent concentration": "inactive"},
      {"smiles": "CN(C)CCCNc1c2c(c(C#N)c3nc4ccccc4n13)CCC2", "max dye-equivalent concentration": "94 nM (active)"},
      {"smiles": "CC(C)C1Cc2c(sc3c2c(=O)n(-c2ccccc2)c2nncn32)CO1", "note": "(configuration not stated)", "max dye-equivalent concentration": "inactive"},
      {"smiles": "OCCCN1c2ccccc2Nc2nnc(-c3ccccc3)cc21", "max dye-equivalent concentration": "110 nM (active)"},
      {"smiles": "O=C(Nc1ccc(S(=O)(=O)N2CCCCC2)cc1)c1cnccn1", "max dye-equivalent concentration": "inactive"},
      {"smiles": "COc1ccc(/C(O)=C2/C(=O)C(=O)N(CCCN(C)C)C2c2ccccc2)cc1OC", "note": "(configuration not stated)", "max dye-equivalent concentration": "inactive"},
      {"smiles": "CCOC(=O)c1oc2ccccc2c1NC(=O)c1cccs1", "max dye-equivalent concentration": "21 nM (active)"},
      {"smiles": "O=C(O)[C@@H](O)Cc1ccccn1", "max dye-equivalent concentration": "inactive"},
      {"smiles": "CCOc1cc(N2CCOCC2)c(OCC)cc1NC(=O)COc1cccc2cccnc12", "max dye-equivalent concentration": "19 nM (active)"},
      {"smiles": "CCCCCN(C(=O)NC(=O)Nc1ccccc1C)S(C)(=O)=O", "max dye-equivalent concentration": "inactive"},
      {"smiles": "NC[C@@H]1O[C@H](O[C@@H]2[C@H](O[C@@H]3O[C@H](CO)[C@@H](COC[C@H]4O[C@@H](CN)[C@@H](O)[C@@H](O)[C@@H]4N)[C@@H]3O)[C@@H](O)[C@@H](N)C[C@H]2N)[C@@H](N)[C@H](O)[C@@H]1O", "max dye-equivalent concentration": "inactive"},
      {"smiles": "Oc1ccc2nc(Cc3ccccc3)[nH]c2c1", "max dye-equivalent concentration": "inactive"},
      {"smiles": "Cc1cc(C)c2c(n1)nn1c(-n3ccnc3)cc(C)nc21", "max dye-equivalent concentration": "260 nM (active)"},
      {"smiles": "CCOc1ccc(N=NS(=O)(=O)O)cc1", "max dye-equivalent concentration": "inactive"},
      {"smiles": "O=C(c1cnccn1)N1CCC2(CCCN(Cc3ccccc3)C2)CC1", "max dye-equivalent concentration": "inactive"},
      {"smiles": "CC(C)Cc1ccc(S(=O)(=O)N2CCN(C(=O)c3ccco3)CC2)cc1", "max dye-equivalent concentration": "inactive"},
      {"smiles": "CN1CCc2[nH]nc(-c3n[nH]c4c3CN(C)CC4)c2C1", "max dye-equivalent concentration": "inactive"},
      {"smiles": "O=C(CSc1nc(-c2ccco2)cc(C(F)(F)F)n1)N1CCc2ccccc2C1", "max dye-equivalent concentration": "inactive"},
      {"smiles": "CCOc1ccccc1N(CC(=O)NC1CCCCC1)C(=O)CCCC(=O)Nc1ccccn1", "max dye-equivalent concentration": "inactive"},
      {"smiles": "CCOc1ccc2[nH]c(=O)c(CN(Cc3nnnn3CCc3ccccc3)CC3CCCO3)cc2c1", "note": "(configuration not stated)", "max dye-equivalent concentration": "76 nM (active)"},
      {"smiles": "Cc1ccc(NC(=O)c2nc[nH]c2C(=O)N2CCCCC2)c(C(=O)c2ccccc2)c1", "max dye-equivalent concentration": "inactive"},
      {"smiles": "O=c1[nH][nH]c(=O)c2cc(N3CCCC3)ccc12", "max dye-equivalent concentration": "47 nM (active)"},
      {"smiles": "CC(=O)c1ccc(NC(=O)N[C@@H](Cc2ccccc2)C(=O)O)cc1", "max dye-equivalent concentration": "inactive"},
      {"smiles": "COc1cccc(N2C(=O)CC(N3CCN(S(=O)(=O)c4ccccc4)CC3)C2=O)c1", "note": "(configuration not stated)", "max dye-equivalent concentration": "inactive"},
      {"smiles": "CCCn1c(=O)c2[nH]c(-c3ccc(OCC(=O)NCCN)cc3)nc2n(CCC)c1=O", "max dye-equivalent concentration": "inactive"},
      {"smiles": "COc1ccc(S(=O)(=O)N(CCCN2CCCC2=O)Cc2cc3c(C)ccc(C)c3[nH]c2=O)cc1", "max dye-equivalent concentration": "13 nM (active)"},
      {"smiles": "O=C(CSc1nnc(-c2ccccn2)n1-c1ccccc1)Nc1ccc2c(c1)OCO2", "max dye-equivalent concentration": "inactive"},
      {"smiles": "COc1ccc2[nH]c3cc4c(=O)c5cc(OC)ccc5[nH]c4cc3c(=O)c2c1", "max dye-equivalent concentration": "inactive"},
      {"smiles": "COc1ccc(Cl)cc1S(=O)(=O)Nc1cccc(C(=O)O)c1", "max dye-equivalent concentration": "inactive"},
      {"smiles": "c1cncc(CNc2ccnc(-c3ccc4c(c3)OCO4)n2)c1", "max dye-equivalent concentration": "15 nM (active)"},
      {"smiles": "CC1CCCCN1CC(=O)NCc1ccc2c(c1)OCO2", "note": "(configuration not stated)", "max dye-equivalent concentration": "50 nM (active)"},
      {"smiles": "O=C(c1ccncc1)N1CCC2(CCCN(C(c3ccccc3)c3ccccc3)C2)CC1", "max dye-equivalent concentration": "inactive"},
      {"smiles": "Cn1c(SCC(=O)OC2CCCCC2)nnc1-c1ccc(S(=O)(=O)N2CCCC2)cc1", "max dye-equivalent concentration": "inactive"},
      {"smiles": "O=C1[C@@H]2C(Cc3ccc(O)cc3)NC3(C(=O)Nc4ccc(F)cc43)[C@@H]2C(=O)N1c1ccc(F)cc1", "note": "(some centres not stated)", "max dye-equivalent concentration": "inactive"},
      {"smiles": "CNC(=O)C1CC(=O)N(Cc2ccc3c(c2)OCO3)C(=Nc2ccc(F)cc2)S1", "note": "(configuration not stated)", "max dye-equivalent concentration": "inactive"},
      {"smiles": "COc1ccc(-c2nnc(SCC(=O)c3cccs3)o2)c(OC)c1", "max dye-equivalent concentration": "inactive"},
      {"smiles": "COc1ccc(OC)c(NC(=O)CCN2CCC(C)CC2)c1", "max dye-equivalent concentration": "inactive"},
      {"smiles": "COc1cc2cc(CN(CCN3CCCC3)C(=O)Nc3ccccc3Cl)c(=O)[nH]c2cc1OC", "max dye-equivalent concentration": "310 nM (active)"},
      {"smiles": "Cn1c(COc2ccc(Cl)cc2)nc2ccccc2c1=O", "max dye-equivalent concentration": "inactive"},
      {"smiles": "O=C(O)c1cscn1", "max dye-equivalent concentration": "inactive"},
      {"smiles": "Cc1ccc2c(c1)c1ncnc(N3CCc4ccccc4C3)c1n2C", "max dye-equivalent concentration": "140 nM (active)"},
      {"smiles": "COc1cc2nc(N3CCN(C(=O)[C@@H]4CCCO4)CC3)nc(N)c2cc1OC", "max dye-equivalent concentration": "830 nM (active)"},
      {"smiles": "Cc1nonc1OCCn1nnnc1N", "max dye-equivalent concentration": "inactive"},
      {"smiles": "Cn1c(SCC(=O)Nc2cccc(NC(=O)c3cccs3)c2)nnc1-c1ccncc1", "max dye-equivalent concentration": "inactive"},
      {"smiles": "Cc1ccccc1-c1nc(N(C)Cc2ccco2)c2ccccc2n1", "max dye-equivalent concentration": "inactive"},
      {"smiles": "Cc1ccccc1CSc1nnc(-c2cccnc2)n1N", "max dye-equivalent concentration": "inactive"},
      {"smiles": "CCCn1c(=O)c2ccccc2n2c(SCC(=O)/C(C#N)=C(\\C)N)nnc12", "max dye-equivalent concentration": "inactive"},
      {"smiles": "COc1ccccc1-c1nnc(SCC(=O)Nc2ccccc2)o1", "max dye-equivalent concentration": "inactive"},
      {"smiles": "Cc1cnc(CNc2ncncc2-c2ccccc2Cl)cn1", "max dye-equivalent concentration": "inactive"},
      {"smiles": "COCCNc1ccnc(-c2cccc(NS(C)(=O)=O)c2)n1", "max dye-equivalent concentration": "inactive"},
      {"smiles": "CC(=O)c1ccc(-n2nnnc2SCC(=O)N2CCN(C(=O)c3ccco3)CC2)cc1", "max dye-equivalent concentration": "inactive"},
      {"smiles": "CC(C)C(C(=O)NC1CCCCC1)N(CC1CCCO1)C(=O)CNS(=O)(=O)c1ccc(F)cc1", "note": "(configuration not stated)", "max dye-equivalent concentration": "inactive"},
      {"smiles": "O=c1c(-c2cccs2)nc2cnc(Oc3ccccc3)nc2n1-c1ccccc1", "max dye-equivalent concentration": "21 nM (active)"}
    ]}
  ]
}
